# Compound activity from PubChem.
# IDE cell activ – activators of human insulin-degrading enzyme in cells; HEK cells, FAbeta-B cleavage, fluorescence polarization; 0% vehicle, 100% cell-free pure enzyme wells; actives 0.073% (n = 340,000); activation, % at 5.96 µM;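 active = activation above the mean of all tested compounds plus 3 SD, set per screening campaign, cut at about 17% in these data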
# IDE cell inh – inhibitors of human insulin-degrading enzyme in cells; P14735; HEK cells, FAbetaB cleavage, fluorescence polarization; inhibition, % at 5.59 µM; actives 0.41% (n = 320,000); AID 434962;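 active = percent inhibition above the average of all tested compounds plus 3 SD, set per screening campaign, cut at about 16% in these data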;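 also: IDE supplied by intact live HEK cells; FP after avidin binding of uncleaved biotin substrate so inhibition keeps polarization high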
# MCL1-BIM inh – disrupts human MCL1 binding to BIM-BH3 peptide; inhibition, % at 10.9 µM; AID 2057; Q07820; GST-MCL1 / FITC-Bim-BH3 fluorescence polarization; actives 0.68% (n = 320,000);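 active = inhibition above the mean inhibition of all tested compounds plus 3 SD, set per campaign, cut at about 40% in these data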;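 also: higher means more loss of mP so more displacement of Bim peptide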
# Target sequence (Q07820 whole entry, looked up): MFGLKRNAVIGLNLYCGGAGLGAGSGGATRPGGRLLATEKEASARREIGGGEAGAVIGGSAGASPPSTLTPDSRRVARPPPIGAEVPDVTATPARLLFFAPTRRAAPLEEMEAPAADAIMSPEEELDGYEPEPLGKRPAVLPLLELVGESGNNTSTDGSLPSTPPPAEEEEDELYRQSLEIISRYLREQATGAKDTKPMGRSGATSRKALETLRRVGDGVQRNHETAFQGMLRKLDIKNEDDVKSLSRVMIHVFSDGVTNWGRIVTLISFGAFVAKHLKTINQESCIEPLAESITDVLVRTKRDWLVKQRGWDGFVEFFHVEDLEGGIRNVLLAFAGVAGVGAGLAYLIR
# GLD-1 TGE inh – GLD-1-TGE RNA interaction inhibition (C. elegans); actives 0.44% (n = 320,000); purified GLD-1 + fluorescein TGE RNA, fluorescence polarization; inhibition, % at 5.96 µM;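 active = percent inhibition above a per-plate cutoff, the plate mean of test compounds plus 3 SD, cut at about 30% in these data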
# MEX-5 binding – C. elegans MEX-5 TCR-2 RNA binding activity; Q9XUB2; MEX-5/FITC-TCR2 RNA binding, fluorescence polarization; stronger effect = lower value; activity score (negative = inhibition of binding), % at 10 µM; actives 0.38% (n = 300,000); AID 1832;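 active = inhibition past about -25% in most replicates, and total fluorescence under double the plate's negative control median, limit read from the data; inconclusive = replicates evenly split on the limit, or fluorescence at least double controls; inactive = too little inhibition in most replicates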
# Bcl-xL primary – blocks human Bcl-xL binding to Bim BH3 peptide | Q07817 | GST-Bcl-xL / FITC-Bim BH3 peptide fluorescence polarization | inhibition, % at 10.9 µM | actives 0.7% (n = 320,000) | AID 2129;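 active = inhibition above the mean of all tested compounds plus 3 SD, cutoff set per campaign, cut at about 30% in these data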;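 also: inhibitors lower millipolarization by displacing the labeled peptide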
# IDE cell inh cf – cellular human IDE inhibition, confirmation | shares compounds with IDE cell inh | HEK cells, FAbetaB cleavage, fluorescence polarization | inhibition, % at 5.59 µM | actives 51% (n = 1,200) | AID 435028;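 active = mean inhibition across triplicate wells above the cutoff set by the earlier primary insulin-degrading enzyme screen, cut at about 16% in these data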
# HEK293 tox – counter-screen for IDE inhibitors: cytotoxicity in HEK cells; inhibition, % at 5.59 µM; actives 28% (n = 1,200); HEK293 cytotoxicity, ATP luminescence; shares compounds with IDE cell inh; in the data active = inhibition above about 22%
# A number is an active result; n = inactive; u = inconclusive; x = no result given. A selection: hits, their analogues and other compounds. The true share with any hit is near 1.5%.
SMILES,IDE cell activ,IDE cell inh,MCL1-BIM inh,GLD-1 TGE inh,MEX-5 binding,Bcl-xL primary,IDE cell inh cf,HEK293 tox
COC(=O)C1=C(c2ccc(F)cc2OCc2ccccc2)C[C@@H]2CC[C@H]1N2C(=O)N1CCCC1,n,n,n,n,x,n,x,x
COc1ccc(-n2c(/C=C/c3ccc4c(c3)OCO4)nc3ccccc3c2=O)cc1,n,n,n,n,n,n,x,x
COc1ccc(-n2c(/C=C/c3ccc(O)c(OC)c3)nc3ccccc3c2=O)cc1,n,34,n,n,n,n,102,26
COc1ccc(-n2c(/C=C/c3ccc(O)cc3)nc3ccccc3c2=O)cc1,n,31,n,n,n,n,76,n
CN1[C@H]2CC[C@@H]1C(C(=O)N1CCOCC1)=C(O)C2,n,n,n,n,x,n,x,x
COC(=O)C1=C(c2cccc(C#N)c2)C[C@@H]2CC[C@H]1N2C(=O)NC1Cc2ccccc2C1,n,n,n,n,x,n,x,x
COc1ccc(-n2c(O)c(/C=C/C=Nc3ccccc3)c(=O)[nH]c2=O)cc1,n,159,n,n,u,n,51,n
C[CH2][Hg][S]c1ccccc1C(=O)O,n,53,n,n,x,n,21,122
COc1cccc(-n2c(/C=C/c3ccc(O)c(O)c3)nc3ccccc3c2=O)c1,n,160,n,n,n,n,26,n
Cc1[nH]nc2ccc(-c3cncc(OC[C@@H](N)Cc4c[nH]c5ccccc45)c3)cc12,n,x,x,x,x,x,x,x
Cc1ccc(N/N=C/c2c(O)n(-c3ccccc3)c(=O)[nH]c2=O)cc1,n,n,n,n,n,n,x,x
O=c1c2ccccc2nc(/C=C/c2ccc(O)cc2)n1-c1ccc(O)cc1,n,62,n,n,n,n,133,n
Cc1ccc(-n2c(/C=C/c3ccc4c(c3)OCO4)nc3ccccc3c2=O)cc1,x,n,n,n,n,n,x,x
O=c1[nH]c(=O)n(C2CCCCC2)c(O)c1/C=C/C=Nc1ccccc1,n,21,n,n,u,n,42,n
O=c1[nH]c(=O)n(Cc2ccccc2)c(O)c1/C=N/NCCO,x,16,n,n,n,n,n,n
CC(C)COC(=O)c1ccccc1C(=O)OCC(C)C,n,n,n,n,n,n,x,x
C=CCn1c(O)c(/C=C/C=Nc2ccccc2)c(=O)[nH]c1=O,n,18,n,n,-26,n,n,n
Cc1ccc(-n2c(O)c(/C=C/C=Nc3ccccc3)c(=O)[nH]c2=O)cc1,n,21,n,n,n,n,30,n
O=c1[nH]c(=O)n(-c2ccccc2)c(O)c1/C=C/C=Nc1ccccc1,n,34,n,n,u,n,35,n
O=C1C=CC(=O)C2C1C1(Cl)C(Cl)=C(Cl)C2(Cl)C1(Cl)Cl (stereo not given),n,x,x,x,x,x,x,x
COc1cccc(-n2c(/C=C/c3ccccn3)nc3ccccc3c2=O)c1,n,x,x,x,n,x,x,x
